Assay outcomes from PubChem BioAssay.
The list is not random: actives were taken first. Their share in the collection is about 1.9%.
PP5 primary: blocks human protein phosphatase 5 activity; P53041; purified PP5c, OMFP substrate fluorescence; inhibition, % at 6.7 µM; 320,000 compounds, 0.18% hits;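 active means inhibition above the campaign's mean inhibition across all tested compounds plus 3 SD, cut at about 9.5% in these data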;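 further: 0% = DMSO only and 100% = 100 µM cantharidin control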
ATG4B inhibitor: ATG4B (human) cysteine protease inhibition; ATG4B cleavage of LC3-PLA2, NBD-HPC fluorescence, 1 h; inhibition, % at 8.33 µM; 340,000 compounds, 0.51% hits; in the data active means inhibition above about 40%
Cardio protect: modulators protecting cardiomyocytes from myocardial damage; H9c2 cardiomyocytes, H2O2 injury protection, ATPLite, 2 h; protection from H2O2 cell death, % at 20 µM; 360,000 compounds, 0.63% hits;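 active means compounds giving at least 50% protection of heart cells from peroxide-induced death in the single-dose screen, raw or plate-pattern-corrected value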;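 further: 0% = DMSO wells with peroxide and 100% = DMSO wells without peroxide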
PP1 inh: PP1-alpha (human) inhibition in PP5 counter-screen; inhibition, % at 6.7 µM; AID 2235; P62136; purified PP1alpha, OMFP fluorescence; 320,000 compounds, 0.9% hits;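 active means inhibition above the mean inhibition of all tested compounds plus 3 SD, computed separately for each screening campaign, cut at about 15% in these data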
Target sequence (P62136 whole entry, looked up): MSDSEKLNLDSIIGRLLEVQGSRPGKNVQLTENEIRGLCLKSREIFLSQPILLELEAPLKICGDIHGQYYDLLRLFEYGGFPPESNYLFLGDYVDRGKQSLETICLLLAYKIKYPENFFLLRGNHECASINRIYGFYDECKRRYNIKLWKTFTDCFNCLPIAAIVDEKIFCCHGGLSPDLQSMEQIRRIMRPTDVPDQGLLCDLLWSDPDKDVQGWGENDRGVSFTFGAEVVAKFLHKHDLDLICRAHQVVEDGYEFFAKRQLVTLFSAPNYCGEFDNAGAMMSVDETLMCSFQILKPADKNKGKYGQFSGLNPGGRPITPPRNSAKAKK
ATG4B confirm: confirmation of human ATG4B inhibitors. ATG4B protease fluorescent substrate cleavage assay. shares compounds with ATG4B inhibitor. inhibition, % at 8.33 µM. 320 compounds, 92% hits; in the data active means inhibition above about 39%
PLA2 ctr: PLA2 (human) inhibition in ATG4B counter-screen; shares compounds with ATG4B inhibitor; purified PLA2, NBD-C6-HPC fluorescence, 45 min; inhibition, % at 8.33 µM; 1,600 compounds, 66% hits; AID 588402; in the data active means inhibition above about 50%
Target sequence (P04054 whole entry, looked up): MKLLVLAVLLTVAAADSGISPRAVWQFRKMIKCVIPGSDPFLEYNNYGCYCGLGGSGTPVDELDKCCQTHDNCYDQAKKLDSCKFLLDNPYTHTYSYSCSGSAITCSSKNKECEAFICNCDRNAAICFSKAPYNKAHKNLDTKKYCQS
Numbers without * were called inactive; . = no result shown.

SMILES	PP5 primary	ATG4B inhibitor	Cardio protect	PP1 inh	PLA2 ctr	others
O=C(Nc1cccc(Cl)c1N1CCCC1)c1ccc(Br)o1	0	56*	-16	-3	56*
Cc1cc(Cl)ccc1Oc1ccc(C(N)=O)cc1[N+](=O)[O-]	4	53*	-8	3	24
C[C@H]1COc2c(N3CCN(C)CC3)c(F)cc3c(=O)c(C(=O)O)cn1c23	3	7	-2	0	.
COc1cccc(C=NNc2nc3ccccc3s2)c1OC	.	-5	-13	.	.
CCc1ccc(NC(=O)CCN2C(=O)c3cccnc3C2=O)cc1	-1	-2	0	1	.
N#CC1(NC(=O)COC(=O)c2cc(O)c3ccccc3c2O)CCCCC1	1	-4	-17	-2	.
Cc1ccc(-c2nn3c(C)nnc3s2)cc1NC(=O)CSc1ccc(Cl)cc1	3	-12	9	0	.
C=CCn1c(SCC(O)Cn2c3ccccc3c3ccccc32)nnc1-c1ccco1 (centres undefined)	5	46*	10	8	48
CC(C)CN1CCN(CCCOC(=O)Nc2cccc3ccccc23)CC1C (centres undefined)	.	-1	2	.	.
COc1ccc(/C=C2\CN(Cc3ccccc3)C/C(=C\c3ccc(OC)cc3)C2=O)cc1	-3	-2	4	-4	.
O=C(O)CC/C(=C\c1cccc(NC(=O)c2ccccc2Cl)c1)c1nc2ccccc2s1	3	43*	-1	4	62*
Cc1oc2c(CN3CCCCC3)c(O)ccc2c(=O)c1-c1ccc(Cl)cc1	-3	-2	-2	1	.
O=C(Nc1nnc(SCc2cccc3ccccc23)s1)C1COc2ccccc2O1 (centres undefined)	0	44*	-3	7	62*
N#CCSc1nc2cc(C(=O)N3CCCC3)ccc2c(=O)n1Cc1ccccc1	2	-5	4	0	.
Nc1nonc1C(=O)NCCN=Cc1cc(Cc2ccccc2)cc(Br)c1O	1	86*	36	-3	72*
CCOCCCNC(=O)C1CCCN(S(=O)(=O)c2ccc(-n3cnnn3)cc2)C1 (centres undefined)	-2	-4	-4	-1	.
Cc1ccc(C(=O)Nc2cccc(NC(=O)c3ccc(C)o3)n2)o1	0	-8	3	-1	.
Cc1nn(Cc2c(Cl)cccc2Cl)c(C)c1NC(=O)CCCn1nc([N+](=O)[O-])c(Cl)c1C	0	46*	6	4	49	ATG4B confirm=70*
COc1ccc(Br)cc1/C=C(\C(=O)O)c1ccc(S(=O)(=O)N2CCCCC2)s1	3	84*	-6	3	87*
CN(CC(=O)Nc1ccc(C#N)cc1)CC(=O)Nc1ccc(N2CCOCC2)cc1	-1	41*	0	-4	2
NC(=O)c1cc2c(s1)-c1cc(Cl)ccc1SC2	3	44*	0	0	36
Cc1nn(CC(=O)NC2CCS(=O)(=O)C2)c(C)c1[N+](=O)[O-] (centres undefined)	.	1	9	.	.
Cn1nnnc1NCc1c(F)cccc1Cl	2	-2	4	-2	.
Cc1ccc(S(=O)(=O)NCC(=O)OCC(=O)N2CCN(C(=O)c3ccco3)CC2)cc1C	0	5	3	-5	.
Cc1ccc(-c2cc(C(=O)O)c3sc(N4CCCCC4)nc3n2)cc1	-1	40*	-1	3	-6
SMILES	PP5 primary	ATG4B inhibitor	Cardio protect	PP1 inh	PLA2 ctr	others
Cc1nn(-c2ccccc2)c(N2CCCC2)c1/C=N/NC(=O)c1ccccc1O	6	-7	6	3	.
CCCCN1C(=O)/C(=C/C=C2\SCCN2C)SC1=S	.	73*	-19	.	80*
COC(=O)c1ccc(CSc2nnc(-c3c[nH]c4ccccc34)n2-c2ccccc2)cc1	7	46*	-6	10	67*
N#CCOC(=O)[C@H](Cc1c[nH]c2ccccc12)NS(=O)(=O)c1ccc(Cl)cc1	4	57*	-2	-1	67*
NC(=O)Cc1ccc(C(=O)c2ccc(Cl)cc2)s1	1	57*	-13	-2	51*
CCC(CO)n1c(SCc2cc([N+](=O)[O-])cc3c2OCOC3)nc2ccccc2c1=O (centres undefined)	2	43*	7	3	55*
O=C(c1cc(-c2ccco2)on1)N1CCc2ccccc2C1	1	46*	3	7	58*
O=C(Cn1cnc2ccccc2c1=O)Nc1nc2ccccc2s1	2	-1	-1	2	.
CCN(CC(=O)Nc1c(F)cccc1F)C(=O)c1ccc2ccccc2n1	-1	-2	-2	-2	.
Cc1ccccc1NC(=O)c1ccc2ccccc2c1	1	-2	-7	-1	.
CC(=O)N1N=C(c2ccc3nccnc3c2)CC1c1ccccc1 (centres undefined)	1	-6	3	-1	.
C=CCC(=O)N1CCCC(CO)(Cc2ccc(F)cc2F)C1 (centres undefined)	1	-5	0	-4	.
COc1cc(/C=N/N2C(=O)CSC2=S)ccc1O	-3	1	8	8	.
O=C(Cn1nc(CNc2ccc(Cl)cc2)[n+]2c1CCCCC2)c1ccccc1	-2	-6	1	1	.
O=C(O)CN1C(=O)/C(=C\c2cc(Br)ccc2OCc2ccccc2Cl)SC1=S	1	50*	2	15	81*
Cc1ccc(S(=O)(=O)Nc2ccccc2C=Nc2cccc(C)c2C)cc1	-3	57*	3	-2	61*
Cc1ccc(N2C(=O)CSCC2=O)cc1	0	-5	17	-2	.
CCCCCC/C=N/Nc1nnc(Cc2ccc(OC)c(OC)c2)c(=O)[nH]1	1	-2	-4	1	.
O=C(N/N=C/c1ccc([N+](=O)[O-])cc1)c1cc(-c2ccc3c(c2)OCO3)n[nH]1	-2	-8	-5	-6	.
Cc1c(NC(=O)c2ccccc2NC(=O)COc2ccccc2)cccc1C(=O)O	0	40*	9	1	-14
Cc1ccc(C(C)(C)C)cc1S(=O)(=O)N1CCC(C(=O)N2CCN(c3ccc(O)cc3)CC2)CC1	7	-17	-14	5	.
O=C(Nc1ccc2nc(-c3ccco3)c(-c3ccco3)nc2c1)NC1CC1	.	55*	6	.	60*
CN1CCS/C1=C/C=C1/SC(=S)N(Cc2ccccc2)C1=O	2	82*	7	10	80*
C/C(=N\NC(=O)c1cccc(N/N=C(\C)c2cc(O)ccc2O)c1)c1cc(O)ccc1O	-1	46*	37	1	78*
NC(=O)COc1ccc(Nc2nnc(-c3ccc(O)cc3)c3ccccc23)cc1	-1	57*	10	6	69*
CCOC(=O)c1c(C)[nH]c(C)c1C(=O)CSc1nc2ccccc2c(=O)n1-c1ccc(CC)cc1	4	52*	14	-1	66*
Cn1cccc1Cc1nnc(SCC(N)=O)n1CCc1ccccc1	0	18	16	-4	.
